The list is a sample of the results.
aSyn UTR act – Activators via SNCA 5'UTR binding, MLPCN. alpha-synuclein 5'UTR reporter, activators screen. activity score, % (tested at 7.5 µM), hits read low. 300,000 compounds, 7.1% hits. AID 1814; in the data active = activity score below about -60%
Starred values were filed as active, the others as inactive.

SMILES	aSyn UTR act
COc1ccccc1C(=O)N/N=C/c1ccc(Cl)s1	-179*
CCOc1ccc(-c2cc(C(=O)OC)[nH]n2)cc1	-103*
O=c1[nH]c2ccccc2nc1/C=C/c1ccc(O)cc1	-214*
C/C(=N\NC(=O)C(C)Oc1ccc([N+](=O)[O-])cc1)c1ccccn1 (stereo not drawn)	72
CCCCNC(=S)Nc1ccc(SC(F)F)cc1	-164*
C=C1[C@@H](C)C2[C@H](Cc3ccccc3)NC(=O)[C@]23OC(=O)CC[C@H](O)CCC[C@H](C)C/C=C/[C@H]3[C@@H]1O (stereo partly drawn)	80
O=C(Nc1cccc(Cl)c1)c1ccc2ncsc2c1	-266*
CCc1nnc(NC(=O)c2ccc(NC(=O)C(C)C)cc2)s1	-101*
CCOc1ccc2nc(NC(=O)CSc3ccccc3)sc2c1	-69*
CCOC(=O)c1ccc(NC(=O)c2cc3ccccc3o2)cc1	-152*
Cc1cc(CN(C)C(=O)c2cc(COc3ccc(F)cc3Cl)on2)n[nH]1	-75*
Cc1ccsc1/C=N/N1CCN(c2ccccc2)CC1	-148*
Cc1ccc(C(=O)Oc2ccc(/C=C3\C(=N)N4N=C(N5CCOCC5)SC4=NC3=O)cc2)cc1	-62*
CCc1c(C)nc2ncnn2c1Nc1ccc(C(C)=O)cc1	-112*
Cn1cccc1C(=O)NCCc1ccc(Cl)cc1	-162*
COCCC1CCCCN1C(=O)c1cc(COc2cccc(C(C)=O)c2)on1 (stereo not drawn)	-96*
O=C(CSCc1ccc(F)cc1)N1CCN(c2ccccc2)CC1	-66*
O=C(COc1ccc(Cl)cc1)Nc1ncccn1	-99*
CCOC(=O)c1ccc(-c2c(-c3cc(OC)c(OC)c(OC)c3)noc2C)cc1F	58
CCCc1ccc(-c2cc(C(=O)NC3=NCCS3)c3ccccc3n2)cc1	-191*
O=C(Nc1ccc(N2CCN(Cc3ccccc3F)CC2)cc1)c1ccc([N+](=O)[O-])o1	105
Cc1ccsc1C(=O)OCC(=O)N1CCc2ccccc2C1	-126*
O=C(Nc1ccc2c(c1)OCO2)C(=O)c1c[nH]c2ccccc12	-72*
Oc1ccc(Cl)cc1-c1cc(-c2ccccc2Cl)[nH]n1	-158*
Cc1cc(C(=O)N/N=C/c2ccc(C)o2)c2ccccc2n1	65
SMILES	aSyn UTR act
Cc1ccnc(NC(=O)c2cc3ccccc3oc2=O)c1	-202*
O=C(CNC(=O)c1ccccc1O)N/N=C/c1cc(Br)ccc1OC(=O)/C=C/c1ccco1	68
CCCNC(=O)c1cc(-c2ccc(OC)cc2)on1	-160*
NC(=O)c1ccsc1NC(=O)CSc1ccccc1F	-119*
Nn1c(-c2ccccn2)nnc1-c1ccccn1	-96*
CCOc1ccc(OCCn2nnc3ccccc3c2=O)cc1	-121*
Cc1ccc2nc(-c3ccc(NC(=S)NCCC(C)C)cc3)sc2c1	-192*
Cc1cc(C(=O)Nc2cccc(C(=O)O)c2)oc1C	87
Nn1c(SCc2cccc(F)c2)nnc1-c1cccnc1	-71*
Cc1ccc2nc(NC(=S)NC(=O)c3ccco3)sc2c1	-148*
Brc1ccc(/C=N/Nc2ccccc2)cc1	-92*
c1ccc(-c2ccc(-c3ccncn3)cc2)cc1	-78*
Cc1ccc(OCc2cc(C(=O)N(C)CCc3ccccn3)no2)cc1C	-73*
CC(=O)CSc1ccc(-c2nc3cc(C)c(C)cc3[nH]2)cn1	121
CCC(C)Nc1nc(-c2ccccn2)nc2ccccc12 (stereo not drawn)	69
COc1cccc(C(=O)Nc2ccc(NC(C)=O)cn2)c1	-129*
CC(C)C(=O)Nc1ccc2oc(-c3cc(F)c(F)cc3Cl)nc2c1	-154*
O=C(NC(=O)c1ccc(Cl)cc1)OC1CCCCC1	-91*
O=[N+]([O-])c1cccc(NC(=S)N2CCc3ccccc3C2)c1	-120*
O=C(Nc1nnc(-c2cccs2)s1)C1CC1	-89*
Fc1ccc(-c2cnc(-c3cccs3)o2)cc1	-148*
Cc1oc2c(c1C(=O)O)C(=O)c1ccccc1C2=O	-62*
CCOC(=O)C(C)n1cnc2c(cnn2-c2ccc(Cl)cc2)c1=O (stereo not drawn)	-135*
Cc1ccc(/C=N/NC(=O)c2ccoc2C)o1	-137*
Cc1oc(C(C)(C)C)cc1C(=O)Nc1cccc(C(=O)O)c1	-114*
SMILES	aSyn UTR act
Cc1ccc(NC(=O)c2ccc(NCCCN3CCC(C)CC3)c([N+](=O)[O-])c2)c(C)c1	-63*
COC(=O)c1ccc(Oc2cc(C)nc(-n3nc(C)cc3C)n2)cc1	65
CC(C)OC(=O)/C(C#N)=C/c1c[nH]c2ccccc12	-80*
COC(=O)c1ccc2c(=O)[nH]c(CSc3nc(C)cs3)nc2c1	-94*
C=CCOc1ccc2c(c1)C(=NO)c1cc(OCC=C)ccc1-2	-94*
O=C(O)c1ccc(N/N=C/C2=Cc3ccccc3OC2)cc1	-136*
O=C(NC1CCCCCCC1)c1cccc(Cl)c1	-166*
c1cc(CSc2nnc(-c3ccc4c(c3)OCO4)o2)ccn1	-86*

Screening results (PubChem)
